# Source: PubChem
# This excerpt belongs to a sample that is enriched for hits.
# AMPAR-TARP mod: modulates AMPAR-stargazin complexes; AID 1259245; O88602+P19491; actives 3.5% (n = 40,000); HEK293 GluA2+stargazin, membrane potential dye (FDSS), glutamate EC50; hits were called plate by plate, in both directions; calls only at 30 µM;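 active means any of four per-well response measures lying three or more SD from its plate-wide compound average, in either direction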
# GIRK2 activator: GIRK2 channel activators by thallium flux. HEK293 GIRK2/NPY4 cells, thallium flux fluorescence. activation (% efficacy), % for hits at 37.5 µM. 34,000 tested, under 10 active. AID 1259324;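 active means primary screen hit, no activity in plain HEK293 cells, and in GIRK2-only cells above 5% efficacy rising with concentration; inactive means the rest, including fluorescent compounds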;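 further: efficacy is normalized control-subtracted fluorescence 15 s after thallium addition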
# Target sequence (P48051 whole entry, looked up): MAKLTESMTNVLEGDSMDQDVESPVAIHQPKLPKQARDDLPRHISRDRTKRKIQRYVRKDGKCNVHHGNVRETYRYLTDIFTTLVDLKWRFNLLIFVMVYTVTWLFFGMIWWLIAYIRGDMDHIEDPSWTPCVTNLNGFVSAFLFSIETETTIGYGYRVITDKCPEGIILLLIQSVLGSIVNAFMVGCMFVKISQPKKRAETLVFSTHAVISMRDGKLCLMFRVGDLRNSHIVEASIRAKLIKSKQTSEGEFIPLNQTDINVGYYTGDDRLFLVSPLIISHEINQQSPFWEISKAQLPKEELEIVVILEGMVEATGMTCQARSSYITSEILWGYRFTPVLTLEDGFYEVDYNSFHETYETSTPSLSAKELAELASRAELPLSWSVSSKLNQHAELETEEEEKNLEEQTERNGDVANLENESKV
# * hit, by the source's call; i = inactive; . = not tested or not shown; + = active, no number.
SMILES,AMPAR-TARP mod,GIRK2 activator
O=C1c2ccc(-n3c(=O)c4ccccc4c4ccccc4c3=O)cc2C(=O)N1c1ccccc1,i,.
O=C(CSc1nc(=O)n(CC2CCCO2)c2c1CCCC2)NCc1ccc(F)cc1 (stereo unspecified),i,i
CCCOc1cn(-c2ccc(F)cc2)nc1C(=O)Nc1cc(Cl)ccc1OC,i,i
CCCCNC(=O)CSc1nc2c(-c3ccccc3)c[nH]c2c(=O)n1C1CC1,.,i
CC(=O)Nc1ccc(C(=O)NCCNC(=O)c2ccc(S(=O)(=O)N(C)C)cc2)cc1,i,i
Cc1ccc(C(=O)N2CCN(c3nc(C)cc(N4CCCC4)n3)CC2)cc1,+,.
O=S(=O)(NCC1(O)CCOCC1)c1ccc(F)c(Cl)c1,.,i
Cc1c(O)ccc2cc(S(=O)(=O)c3ccc(F)cc3)c(=O)oc12,+,.
CN(C1CCCC1)S(=O)(=O)c1ccc(C(=O)Nc2nc3cc4c(cc3s2)OCO4)cc1,i,.
COc1ccc(OCC(=O)NNC(=O)c2ccc(=O)n(Cc3ccccc3)c2)cc1,i,i
CNC(=O)C1Cc2ccccc2N1C(=O)Nc1cccc(Cl)c1 (stereo unspecified),i,i
Cc1cccc(-c2ccc(/C=C3\C(=O)SC(=S)N3CCCC(=O)O)o2)c1,+,i
CC(Oc1ccccc1F)C(=O)NCCCn1nc(-c2ccco2)ccc1=O (stereo unspecified),+,i
COC(=O)C1=C(C)N(C)C(=O)NC1c1ccc(OCc2ccccc2)cc1 (stereo unspecified),i,.
O=C(Nc1nnc(-c2ccc(Br)s2)o1)c1ccc2c(c1)OCO2,i,i
Cc1cc(NC(=O)C(=O)NCC(c2ccccc2)N(C)C)c2ccccc2n1 (stereo unspecified),i,i
CC12CCC(C(=O)Nc3ccccc3-n3cccc3)(CC1=O)C2(C)C (stereo unspecified),+,.
O=S(=O)(Oc1c(Cl)cc(Cl)c2cccnc12)N1CCCCC1,+,.
Cc1cc(NS(=O)(=O)c2ccccc2[N+](=O)[O-])ccc1N1CCCC1=O,i,i
Cc1ccc(NCCNS(=O)(=O)c2cc(F)ccc2F)nn1,i,i
O=C(NCCC1=CCCCC1)C(=O)NCCc1ccc(F)cc1,i,i
Cn1nc(-c2ccc(F)cc2)cc1C(=O)N1CCC(c2cccs2)CC1,i,i
O=C(NCC1CCN(C(=O)c2cc3ccccc3o2)CC1)c1ccc2nsnc2c1,+,i
NC(=O)c1ccc(NC(=O)CCc2csc(NS(=O)(=O)c3ccccc3)n2)cc1,+,i
Cn1nc(-c2cccc(NC(=O)c3cccnc3)c2)ccc1=O,+,i
SMILES,AMPAR-TARP mod,GIRK2 activator
CC(=O)N1CCN(c2ccnc3c2c(=O)n(CC(=O)N2CCCCCC2)c(=O)n3C)CC1,i,.
COc1cccc2sc(N(Cc3cccnc3)C(=O)c3cc(C)nn3C)nc12,i,i
CCCn1c(C2CC(=O)N(CCc3ccccc3)C2)nc2ccccc21 (stereo unspecified),+,.
O=C(CN1C(=O)c2ccccc2S1(=O)=O)Nc1nc2ccc([N+](=O)[O-])cc2s1,i,i
Cc1ccnc(NC(=O)Cc2cc(-c3ccccc3F)on2)c1,+,i
COc1cc([N+](=O)[O-])cc2cc(C(=O)N3CCN(c4cccc(C(F)(F)F)c4)CC3)c(=O)oc12,+,i
COc1ccc(NC(=O)Cn2nc(SC)c(S(=O)(=O)c3ccc(F)cc3)c2N)cc1Cl,i,.
COC(=O)C1=C(CS(=O)(=O)c2ccc(OC)c(OC)c2)NC(=O)NC1c1ccc(O)cc1 (stereo unspecified),i,.
Cc1ccc(OCC(=O)n2ccc(C)n2)c(Br)c1,i,.
COc1ccc(CC(=O)NCC(c2cccc3ccccc23)N2CCOCC2)cc1 (stereo unspecified),i,i
COc1coc(C(=O)Nc2ccc(F)c(F)c2)cc1=O,+,i
COC(=O)C1=C(CS(=O)(=O)c2ccc(OC)c(OC)c2)NC(=O)NC1c1cccc(Cl)c1 (stereo unspecified),i,.
Cc1cc(C(=O)Nc2ccc3c(c2)OCC(C)(C)C(=O)N3C)c(C)o1,i,i
CCc1c(C#N)c(SCCC(=O)NCc2ccc3c(c2)OCO3)nc2c1C(=O)CC(C)(C)C2,i,i
COC(=O)c1ccc(CSc2c(CC(C)C)cnc3c2c(=O)n(C)c(=O)n3C)cc1,i,.
Cc1cc(NC(=O)/C=C/c2ccccc2)on1,.,i
CCc1ccc(-c2cc3c(=O)n(Cc4nc(-c5cccc(C(F)(F)F)c5)no4)ccn3n2)cc1,+,i
CCC(CC)C(=O)Nc1cc(C)nn1-c1nc2c(cnn2-c2cccc(C)c2)c(=O)[nH]1,+,i
Cc1ccc(-c2ccc(=O)n(CC(=O)N3CCCC3)n2)cc1,i,i
CCn1cc(C(=O)N2CCN(Cc3nc(-c4ccc(F)cc4)cs3)CC2)c(=O)c2ccc(C)nc21,i,i
O=C(Cc1csc(NC(=O)c2ccc[nH]c2=O)n1)Nc1ccc2c(c1)OCCO2,i,i
CC(C)CNC(=O)c1cc2c(=O)n(C)c(=O)n(C)c2s1,i,i
Nc1c(C(=O)N2CCCC2)sc2nc(-c3ccco3)c3c(c12)CCCC3,+,.
COc1cc(/C=C2\Oc3cc(OC(=O)c4c(OC)cccc4OC)ccc3C2=O)cc(OC)c1OC,i,.
COc1ccc2nc(-c3cccc(NC(=O)c4c(F)cccc4F)c3)cn2n1,i,i
SMILES,AMPAR-TARP mod,GIRK2 activator
COc1ccc(-c2noc(CSc3nc4ccccc4c(=O)n3C(C)C)n2)cc1,i,i
O=C(Nc1onc2c1CSC2)c1cnc2ccccc2n1,i,i
Cc1cc(-c2nnc(NC(=O)c3ccc(S(=O)(=O)N4CCCCC4)cc3)o2)nn1C,+,i
COc1cccc(NC(=O)Cn2c(=O)c(CNc3ccccc3)cc3ccc(OC)cc32)c1,+,.
COc1ccc(-c2csc(CN3CCN(C(=O)c4ccc(F)cc4F)CC3)n2)cc1,i,.
O=C(NC1CCCCCC1)C1c2ccccc2C(=O)N1CCC1=CCCCC1 (stereo unspecified),+,i
COc1ccc(F)cc1S(=O)(=O)Nc1cccc(-c2ccc(=O)n(C)n2)c1,+,i
Cc1cccc(NC(=O)CC2CCCCN2S(=O)(=O)c2cccs2)c1C (stereo unspecified),+,i
CC(=O)Cc1nsc(NC(=O)c2oc3ccc(C)cc3c2C)n1,i,.
COC(=O)c1sccc1S(=O)(=O)N(CC(=O)Nc1ccccc1)c1ccccc1,i,i
COc1ccc(S(=O)(=O)NCc2nnnn2-c2ccc(F)cc2)cc1,+,.
Cc1nc(NCCNC(=O)Nc2ccc(F)c(Cl)c2)cc(-n2cccn2)n1,i,i
Cn1nccc1C(=O)Nc1cccc2c1C(=O)NC2=O,.,i
COc1ccc(S(=O)(=O)CC(=O)Nc2ccc3c(c2)C(=O)NC3=O)cc1,i,i
Cn1c(=O)c2cc(C(=O)NCC3CCCO3)sc2n(C)c1=O (stereo unspecified),i,i
CC(C)CCNC(=O)CCc1csc(NC(=O)c2ccc[nH]c2=O)n1,i,.
CCc1nnc2c(=O)n(-c3ccccc3)ccn12,i,i
COCCCNC(=O)c1snc(-c2ccc(C)cc2)c1N,.,i
Cc1ccccc1-c1noc(Cn2c(=O)n(Cc3ccccc3Cl)c(=O)c3sccc32)n1,i,i
COc1ccc(-c2nnc(NC(=O)c3cccc(S(=O)(=O)C(C)C)c3)o2)c(OC)c1,+,i
